Assay results taken from PubChem BioAssay (NCI).
About 83,000 compounds went through this panel and 20% of them were active in at least one assay; those are over-represented in the sample as a whole.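 For each line, cells grew in 96-well plates with the test compound present at a single concentration for 48 hours.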 Values without a mark were called inactive. The source made the active and inactive calls. Rule for the calls: active = growth percent below 10; inactive = the rest.

Assays:
Experiment in all cases: NCI-60 one-dose screen, 48 h (100 = growth as untreated, 0 = no growth, -100 = all killed)
Conditions in all cases: 10 µM
[1] = test system: 786-0 renal
[2] = test system: MALME-3M melanoma
[3] = test system: SF-268 CNS
[4] = test system: SF-295 CNS
[5] = test system: UACC-257 melanoma
[6] = test system: UACC-62 melanoma
[7] = test system: SK-MEL-28 melanoma
[8] = test system: SK-MEL-2 melanoma
[9] = test system: EKVX NSCLC
[10] = test system: SN12C renal
[11] = test system: UO-31 renal
[12] = test system: TK-10 renal
[13] = test system: ACHN renal
[14] = test system: CAKI-1 renal
[15] = test system: A498 renal
[16] = test system: OVCAR-8 ovarian
[17] = test system: OVCAR-5 ovarian
[18] = test system: IGROV1 ovarian
[19] = test system: OVCAR-3 ovarian
[20] = test system: HS 578T breast

| Structure (SMILES) | growth [1] | growth [2] | growth [3] | growth [4] | growth [5] | growth [6] | growth [7] | growth [8] | growth [9] | growth [10] | growth [11] | growth [12] | growth [13] | growth [14] | growth [15] | growth [16] | growth [17] | growth [18] | growth [19] | growth [20] |
| --- | --- | --- | --- | --- | --- | --- | --- | --- | --- | --- | --- | --- | --- | --- | --- | --- | --- | --- | --- | --- |
| Fc1ccc(-c2csc(Nc3cccc(Nc4nc(-c5ccc(F)cc5)cs4)c3)n2)cc1 | 68.8% | 83% | 57.9% | 90.4% | 74.6% | 57.1% | 76.4% | 34.7% | 39.8% | 47.2% | 31.3% | 94.5% | 51.8% | 46.4% | 78.3% | 67.9% | 65.5% | 41.8% | 57.5% | 69.3% |
| Cn1cc(-c2nnc(N)nc2-c2c[nH]c3ccc(F)cc23)c2cc(Br)cnc21 | 48% | 106% | 60.1% | 41% | 99.6% | 50.8% | 52.4% | 71% | 94% | 72.3% | 43.1% | 45.5% | 47% | 37.4% | 47.1% | 71.5% | 83.3% | 50.4% | 57.5% | 52% |
| O=C(CN1CCN(c2ncnc3c2cnn3-c2ccccc2)CC1)Nc1ccc(Br)cc1 | -61.7% (active) | -54.4% (active) | 58.8% | 83% | 58.7% | 45.1% | 72% | 29.9% | 46.9% | 39.1% | -77% (active) | 121% | -88.1% (active) | -57% (active) | 90.9% | 64.7% | 78.2% | 58.1% | 60.6% | 70.7% |
| Cn1cc(-c2cc(N)n3nc(-c4cn(C)c5ccccc45)cc3n2)c2cc(F)ccc21 | -89.4% (active) | -78.5% (active) | -63.1% (active) | -72.6% (active) | -86.4% (active) | -67.7% (active) | -80.4% (active) | -92.5% (active) | -50.1% (active) | -67% (active) | -82.4% (active) | -58.6% (active) | -89.4% (active) | -80.9% (active) | -68.9% (active) | -94.9% (active) | -52.6% (active) | -41.5% (active) | -75% (active) | -24.1% (active) |
| CC1(C)CC[C@]2(C(=O)O)CC[C@]3(C)C(=CCC4[C@@]5(C)C[C@@H](O)[C@@H]6OC(c7cccc(F)c7)OC[C@@]6(C)C5CC[C@]43C)C2C1 (stereo not given in full) | 59.3% | 70% | 55.6% | 42.7% | 67.8% | 49.7% | 66% | 51.1% | 19.2% | 28.2% | 34.2% | 32.4% | 17.6% | 49% | 78.7% | 31.7% | 73.2% | 75.4% | 37.9% | 66.4% |
| CCOC(=O)C1=C(N)N(c2ccc(C)cc2)C2=C(C(=O)CC(C)(C)C2)C1c1ccccc1Br (stereo not given) | 83.9% | 109% | 99.3% | 90.5% | 84.1% | 71.8% | 93.7% | 85% | 91% | 85.2% | 76% | 110% | 85.9% | 69.8% | 108% | 90.1% | 97.5% | 110% | 84.9% | 99.5% |
| COc1cc2oc(-c3cccc(C(=O)Nc4ccc(Cl)cc4)c3)cc(=O)c2c(OCCN)c1OC | -80.9% (active) | -67.9% (active) | -76.8% (active) | -81.4% (active) | -85.2% (active) | -86.7% (active) | -88.1% (active) | -94.5% (active) | -84.6% (active) | -91.1% (active) | -81.1% (active) | -91.2% (active) | -92.5% (active) | -85% (active) | -93.9% (active) | -85.5% (active) | -87.4% (active) | -73.7% (active) | -87.8% (active) | -68.1% (active) |
